Data on eight compounds can be found in PubChem BioAssay (NCI).

Some test systems named below: SK-MEL-2 melanoma; EKVX NSCLC; SN12C renal; UO-31 renal; TK-10 renal; ACHN renal; CAKI-1 renal; A498 renal; CCRF-CEM leukemia; MOLT-4 leukemia; SR leukemia; RPMI-8226 leukemia; OVCAR-8 ovarian; OVCAR-5 ovarian; OVCAR-4 ovarian; SK-OV-3 ovarian; IGROV1 ovarian; OVCAR-3 ovarian; HS 578T breast; NCI/ADR-RES ovarian.
Common to all, as to experiment: NCI-60 one-dose screen, 48 h (100 = growth as untreated, 0 = no growth, -100 = all killed)
Conditions in all cases: 10 µM

Molecules are shown by their SMILES. Compounds without any hit were thinned out: in the full panel of roughly 83,000, 20% have a hit.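 Each cell line was grown in a 96-well plate and treated with one concentration of compound for 48 hours. Values below 10 were considered active.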 A number with no mark means an inactive call. The source made the active and inactive calls.

For `Cc1ccc(C(=O)C2C(=O)C3CCC2C3)cc1` (centres undefined), the growth in the test on SK-MEL-2 melanoma is 111%; with EKVX NSCLC it was 98.5%; in the test with SN12C renal, 97.3%; in the test with UO-31 renal, 90.2%; with TK-10 renal, 111%; in the test on ACHN renal, 100%. The growth was 96.1% in the test with CAKI-1 renal; 109% in the test with A498 renal; 96.3% in the test on CCRF-CEM leukemia; 105% in the test on MOLT-4 leukemia; 129% with SR leukemia; 99.3% in the test with RPMI-8226 leukemia. Moreover, the growth in the test on OVCAR-8 ovarian was 100%; in the test on OVCAR-5 ovarian it was 99%; with OVCAR-4 ovarian it was 102%; in the test on SK-OV-3 ovarian, 107%; with IGROV1 ovarian, 113%; in the test with OVCAR-3 ovarian, 107%. The growth in the test with HS 578T breast is 106%; with NCI/ADR-RES ovarian, 99.3%.

For the compound `CC(=O)Nc1ccc2c(c1)C(=O)c1cccc(C(=O)O)c1-2`, the growth in the test on SK-MEL-2 melanoma is 115%; in the test with EKVX NSCLC, 107%; with SN12C renal it was 109%; in the test with UO-31 renal, 111%; in the test on TK-10 renal, 116%; in the test with ACHN renal, 105%. Besides, the growth with CAKI-1 renal was 94.9%; in the test with A498 renal, 120%; in the test with CCRF-CEM leukemia it was 103%; in the test on MOLT-4 leukemia it was 107%; in the test with SR leukemia it was 123%; in the test on RPMI-8226 leukemia it was 105%. Moreover, the growth with OVCAR-8 ovarian was 106%; in the test on OVCAR-5 ovarian, 103%; in the test with OVCAR-4 ovarian, 108%; in the test with SK-OV-3 ovarian, 108%; with IGROV1 ovarian it was 135%; with OVCAR-3 ovarian, 118%. The figures for the growth in the test on HS 578T breast and with NCI/ADR-RES ovarian were 109% and 107%, respectively.

Regarding `CC[C@@H]1NC(=O)[C@H]([C@H](O)[C@H](C)C/C=C/c2ccc(CN3C(=O)CCCC3=O)cc2)N(C)C(=O)[C@H](C(C)C)N(C)C(=O)[C@H](CC(C)C)N(C)C(=O)[C@H](CC(C)C)N(C)C(=O)[C@@H](C)NC(=O)[C@H](C)NC(=O)[C@H](CC(C)C)N(C)C(=O)[C@H](C(C)C)NC(=O)[C@H](CC(C)C)N(C)C(=O)CN(C)C1=O`, the growth in the test with SK-MEL-2 melanoma was 38.2%; in the test on EKVX NSCLC it was 37.4%; with SN12C renal, 71.1%; in the test with UO-31 renal, 49.7%; in the test with TK-10 renal, 39.8%; in the test on ACHN renal it was 40.3%. For the same compound, the growth in the test on CAKI-1 renal was 77.3%; with A498 renal it was 4.54% (active); with CCRF-CEM leukemia, 11.6%; in the test with MOLT-4 leukemia, 21.8%; with SR leukemia it was -2.59% (active); in the test with RPMI-8226 leukemia, 9.26% (active). Also, the growth was 68.4% with OVCAR-8 ovarian; 83.8% with OVCAR-5 ovarian; 53.9% in the test with OVCAR-4 ovarian; 74.9% in the test on SK-OV-3 ovarian; 58.2% in the test on IGROV1 ovarian; 54.4% in the test on OVCAR-3 ovarian. In the test on HS 578T breast, the growth was 73.9%.

Take `COc1cc(/C=C/c2cc(/C=C/c3ccc(O)c(OC)c3)n(C(=O)Nc3ccc(C)cc3)n2)ccc1O`: the growth in the test on SK-MEL-2 melanoma is -14% (active); with EKVX NSCLC, 20.3%; in the test on SN12C renal, 18.3%; in the test on UO-31 renal, 0.972% (active); with TK-10 renal, 28.5%; in the test on ACHN renal, 16.1%. For the same compound, the growth in the test on CAKI-1 renal is 8.65% (active); with A498 renal, -12% (active); in the test with CCRF-CEM leukemia, 0.439% (active); in the test on MOLT-4 leukemia, 0.114% (active); in the test on SR leukemia, -14.7% (active); with RPMI-8226 leukemia, -14.5% (active). For the same compound, the growth with OVCAR-8 ovarian is -2.98% (active); in the test on OVCAR-5 ovarian, 20.5%; with OVCAR-4 ovarian, 16.1%; with SK-OV-3 ovarian, -29.1% (active); in the test with IGROV1 ovarian, 4.76% (active); in the test with OVCAR-3 ovarian, -34.1% (active). Besides, the growth was -16% (active) in the test on HS 578T breast and 20.5% in the test with NCI/ADR-RES ovarian.

As for `CC(C)c1cc(N=O)cc(C(C)C)c1O`, the growth in the test with SK-MEL-2 melanoma was 107%; with EKVX NSCLC it was 105%; in the test on SN12C renal it was 94.2%; with UO-31 renal, 90.2%; in the test on TK-10 renal, 115%; in the test with ACHN renal, 98.6%. Besides, the growth is 95.2% with CAKI-1 renal; 108% in the test with A498 renal; 101% in the test on CCRF-CEM leukemia; 89.1% in the test with MOLT-4 leukemia; 106% in the test on SR leukemia; 93.5% in the test with RPMI-8226 leukemia. The growth with OVCAR-8 ovarian was 103%; with OVCAR-5 ovarian, 97.2%; with OVCAR-4 ovarian, 104%; with SK-OV-3 ovarian, 109%; in the test with IGROV1 ovarian, 121%; with OVCAR-3 ovarian it was 110%. Also, the growth in the test on HS 578T breast is 107%; with NCI/ADR-RES ovarian, 99.8%.

As to `Oc1ccc(/C=N/N=C2c3ccccc3-c3ccccc32)c(O)c1`, the growth was 80.9% with SK-MEL-2 melanoma; 78.4% with EKVX NSCLC; 56.1% in the test with SN12C renal; 56.1% in the test on UO-31 renal; 108% in the test with TK-10 renal; 70.1% with ACHN renal. Besides, the growth with CAKI-1 renal was 66.8%; in the test with A498 renal, 95.6%; in the test with CCRF-CEM leukemia, 60.4%; in the test with MOLT-4 leukemia, 77.9%; with SR leukemia it was 54%; in the test on RPMI-8226 leukemia, 72.8%. For the same compound, the growth with OVCAR-8 ovarian is 84.5%; with OVCAR-5 ovarian, 77.1%; in the test with OVCAR-4 ovarian, 60.4%; with SK-OV-3 ovarian, 84.7%; with IGROV1 ovarian, 71.2%; in the test on OVCAR-3 ovarian it was 83.5%. Also, the growth in the test with HS 578T breast is 93.7%; in the test on NCI/ADR-RES ovarian it was 72.9%.

In the case of `O=S(=O)(Oc1ccc(-c2ccc3sccc3c2)cc1)c1ccccc1`, the growth is 111% in the test with SK-MEL-2 melanoma; 95.8% with EKVX NSCLC; 97.7% with SN12C renal; 97.7% in the test with UO-31 renal; 99.8% with TK-10 renal; 112% in the test on ACHN renal. The growth was 87% with CAKI-1 renal; 89.2% with A498 renal; 98.9% in the test on CCRF-CEM leukemia; 91.7% with MOLT-4 leukemia; 105% in the test on SR leukemia; 107% in the test on RPMI-8226 leukemia. In addition, the growth is 106% in the test on OVCAR-8 ovarian; 97.3% in the test with OVCAR-5 ovarian; 103% in the test with OVCAR-4 ovarian; 107% with SK-OV-3 ovarian; 107% with IGROV1 ovarian; 110% in the test on OVCAR-3 ovarian. Moreover, the growth was 108% with HS 578T breast and 103% in the test on NCI/ADR-RES ovarian.

With `N#Cc1ccc(C(=O)CSc2nccc(Nc3ccc(C(=O)O)cc3)n2)cc1`, the growth in the test with SK-MEL-2 melanoma was 106%; with EKVX NSCLC, 108%; with SN12C renal, 103%; in the test with UO-31 renal, 84.7%; in the test on TK-10 renal it was 110%; with ACHN renal, 107%. In addition, the growth in the test with CAKI-1 renal is 99.7%; in the test on A498 renal, 95.7%; in the test with CCRF-CEM leukemia, 94%; in the test on MOLT-4 leukemia it was 104%; in the test on SR leukemia it was 106%; in the test on RPMI-8226 leukemia it was 108%. For the same compound, the growth with OVCAR-8 ovarian is 106%; with OVCAR-5 ovarian, 102%; in the test with OVCAR-4 ovarian, 115%; with SK-OV-3 ovarian, 106%; in the test with IGROV1 ovarian it was 102%; in the test with OVCAR-3 ovarian, 110%. Further, the results for the growth in the test with HS 578T breast and in the test with NCI/ADR-RES ovarian were 98.7% and 108%, respectively.
